Experimental data from PubChem BioAssay AID602438 (Sanford-Burnham Center for Chemical Genomics, 2012).
About 3,100 (0.86%) of roughly 360,000 compounds were called active.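 The calls were made as follows: active = inhibition or corrected inhibition above about 18%, plus a signal ratio from 0.5 to 1.5 (limit read from the data, passing the limit was not always enough); inactive = the rest.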 The list comes from a sample in which actives are over-represented; it also holds similar structures and randomly drawn compounds.

Biological target: Neuropilin-1 (Homo sapiens) (UniProt O14786)
Test: NRP-1/CendR peptide interaction modulators – biochemical, fluorescence polarization, uHTS, primary screen (AID 602438)
Settings: FAM-RPARPAR peptide binding to NRP-1, fluorescence polarization; at 25 µM; active compounds read high

Neuropilin-1 (Homo sapiens), sequence (O14786 whole entry, looked up): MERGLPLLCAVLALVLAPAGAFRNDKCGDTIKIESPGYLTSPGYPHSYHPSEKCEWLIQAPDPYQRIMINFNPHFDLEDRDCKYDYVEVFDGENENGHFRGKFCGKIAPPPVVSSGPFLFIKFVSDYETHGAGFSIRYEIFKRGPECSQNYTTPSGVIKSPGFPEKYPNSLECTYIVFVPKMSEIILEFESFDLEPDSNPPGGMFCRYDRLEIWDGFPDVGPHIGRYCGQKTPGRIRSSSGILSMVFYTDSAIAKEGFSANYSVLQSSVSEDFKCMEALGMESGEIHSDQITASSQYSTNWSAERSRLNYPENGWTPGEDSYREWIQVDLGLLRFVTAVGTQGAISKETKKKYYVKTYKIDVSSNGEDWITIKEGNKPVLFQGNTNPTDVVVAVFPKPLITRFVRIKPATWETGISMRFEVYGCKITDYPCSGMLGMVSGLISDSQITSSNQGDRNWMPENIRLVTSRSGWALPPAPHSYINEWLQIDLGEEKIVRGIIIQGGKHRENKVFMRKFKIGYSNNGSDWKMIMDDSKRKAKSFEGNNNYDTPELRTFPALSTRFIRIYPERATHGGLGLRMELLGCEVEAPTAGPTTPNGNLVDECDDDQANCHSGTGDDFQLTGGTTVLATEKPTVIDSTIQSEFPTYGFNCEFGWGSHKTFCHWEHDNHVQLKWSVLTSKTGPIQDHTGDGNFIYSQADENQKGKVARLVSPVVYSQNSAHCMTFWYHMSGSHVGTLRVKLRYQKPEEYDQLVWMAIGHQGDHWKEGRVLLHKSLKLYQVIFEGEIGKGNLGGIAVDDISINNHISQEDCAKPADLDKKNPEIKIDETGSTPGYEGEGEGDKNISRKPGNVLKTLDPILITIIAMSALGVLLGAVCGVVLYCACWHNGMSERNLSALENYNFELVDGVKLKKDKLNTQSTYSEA

Row | SMILES | inhibition
1 | O=C1c2ccccc2C(O)N1Cc1ccccc1 (stereo not given) | -0.3% (inactive)
2 | OCC[C@H]1C[C@H](O)[C@@H](O)[C@]2(CCCCO2)O1 | 28.3% (active)
3 | O=C(NCc1ccco1)c1ccc(NS(=O)(=O)c2cccc([N+](=O)[O-])c2)cc1 | 6.8% (inactive)
4 | Cc1ccc(S(=O)(=O)NNC(=O)/C=C/c2cccc(F)c2)cc1 | 20.7% (active)
5 | O=S(=O)(c1ccc(Br)cc1)c1nc(-c2ccccc2)oc1N1CCOCC1 | 0.9% (inactive)
6 | COc1ccccc1C(=O)COC(=O)COc1ccc(C#N)cc1 | 28.5% (active)
7 | Cc1ccc(C(=O)N/N=C\c2cc(Br)c(Br)o2)cn1 | 28.3% (active)
8 | CC[C@@]1(C(=O)OC)N[C@H](CN(C)C(C)=O)[C@@H]2C(=O)N(C)C(=O)[C@@H]21 | -0.8% (inactive)
9 | CC(=O)Nc1ccc(NC(=O)COc2ccccc2C(=O)Nc2cccc(Cl)c2Cl)cc1 | 4.5% (inactive)
10 | CC1O[C@H](OC2C(COC3OC(CO)C(O)[C@H](O)C3O)OC(OC3CC[C@]4(C)C(CC[C@@]5(C)[C@@H]4C=C[C@]46OC[C@@]7(CCC(C)(C)C[C@H]74)C(O)C[C@@]56C)C3(C)C)C(O)C2O)C(O)C(O)C1O (stereo not given in full) | 23.7% (active)
11 | CCOc1ncccc1C(=O)Nc1ccc(S(=O)(=O)Nc2nc(C)cc(C)n2)cc1 | -0.6% (inactive)
12 | CC(=O)NC(Cc1ccc(F)cc1)C(=O)O (stereo not given) | -13.6% (inactive)
13 | CCn1c(C)nc2cc(C(=O)NNS(=O)(=O)c3ccc(C)cc3C)ccc21 | -7% (inactive)
14 | CC1CC1C(=O)OCC(=O)Nc1cccc(F)c1 (stereo not given) | 5.8% (inactive)
15 | CCOc1ccc(-c2nc(C)sc2CC(=O)O)cc1 | 0.2% (inactive)
16 | CC(=O)N1CC2(C)CN(C(C)=O)CC(C)(C1)C2=O | 11.7% (inactive)
17 | Cc1ccc2c(c1)-c1c(ssc1=S)C(C)(C)N2C(=O)CN1C(=O)c2ccccc2C1=O | -1.5% (inactive)
18 | COc1ccc(COCCN2CCN(S(=O)(=O)c3ccccc3)CCC2=O)cc1 | 28.5% (active)
19 | CC[C@]12c3[nH]c4ccc(Cl)cc4c3CCN1C(=O)[C@@H](CC(=O)NCCCOC)C[C@@H]2C(=O)N1CCN(C(=O)c2ccco2)CC1 | 0.7% (inactive)
20 | COC(=O)c1cc(OCC(=O)NC2CCCc3ccccc32)cc(C(=O)OC)c1 (stereo not given) | 11.6% (inactive)
21 | C=CCOc1nc2c(c(=O)n(C)c(=O)n2C)n1Cc1ccc(Cl)cc1Cl | 7.1% (inactive)
22 | CCOC(=O)C(C)n1cnc2scc(-c3ccc(C)c(C)c3)c2c1=O (stereo not given) | 9.9% (inactive)
23 | CCOc1ccc(/C(O)=C2/C(=O)C(=O)N(Cc3cccnc3)C2c2ccc(N(C)C)cc2)c(C)c1 (stereo not given) | 6.1% (inactive)

Row | SMILES | inhibition
24 | CCN(CC)P(=O)(C(NC(=O)OC)C(F)(F)C(F)(F)C(F)(F)C(F)F)N(CC)CC (stereo not given) | 0.3% (inactive)
25 | COc1ccccc1OCCC(=O)OCC(=O)NCc1ccccc1 | 31.3% (active)
26 | O=C(O)c1ccc(NC(=O)c2ccc(COc3ccc(Cl)cc3)o2)cc1 | -6.7% (inactive)
27 | CCOc1ccc(-n2c(SC(C)C(=O)OC)nc3c(c2=O)SCC3)cc1 (stereo not given) | -5.4% (inactive)
28 | Cc1nonc1NC(=O)c1oc2ccccc2c1C | 7.8% (inactive)
29 | CC1(C(=O)NCc2ccc3c(c2)OCO3)CCN1C(=O)Cc1cccs1 (stereo not given) | 3% (inactive)
30 | CC(C)OC(=O)c1cc(NC(=O)C2C3CCC(O3)C2C(=O)O)cc(C(=O)OC(C)C)c1 (stereo not given) | -0.2% (inactive)
31 | O=C(NCCN1CCOCC1)c1ccccc1N1C(=O)[C@@H]2Cc3c([nH]c4ccccc34)C(c3cccc(Cl)c3)N2C1=O (stereo not given in full) | -5.5% (inactive)
32 | COCCN(C(=O)COC(=O)Cc1cccc(OC)c1)c1c(N)n(Cc2ccccc2)c(=O)[nH]c1=O | 3.8% (inactive)
33 | CCN(CC)CCN1C(=O)C2C(C(=O)Nc3ccc(Br)cc3)C3C=CC2(O3)C1C(=O)NC1CCCCC1 (stereo not given) | 10% (inactive)
34 | O=c1cc(Cl)c2ccccc2n1-c1ccccc1 | 0% (inactive)
35 | CC(C)(C)c1cc(=O)n2c(nc3ccccc32)[nH]1 | 3.4% (inactive)
36 | COc1ccc(Cl)cc1S(=O)(=O)N1CCN(CC(=O)C(C)(C)C)CC1 | 21.7% (active)
37 | Cn1cccc1C1(C(F)(F)F)NCCNC1=O (stereo not given) | -1.4% (inactive)
38 | CCC(NC(=O)c1cc(COc2ccc(F)c(F)c2)on1)c1ccncc1 (stereo not given) | 1.4% (inactive)
39 | CC1CCCCC12NC(=O)N(CC(=O)Nc1ccc(S(=O)(=O)Nc3ncccn3)cc1)C2=O (stereo not given) | -8.9% (inactive)
40 | O=C(Cc1ccccc1)Nc1cccc(C(=O)N/N=C/c2ccco2)c1 | -32.3% (inactive)
41 | O=C(NCc1ccccc1Cl)C1CCN(c2ncnc3c2nc2n3CCCCC2)CC1 | 13.7% (inactive)
42 | CCC(C)(C)NC(=O)c1cc([N+](=O)[O-])ccc1N1CCCCC1 | 8.9% (inactive)
43 | CCN(CC)C(=O)CSC(Nc1cccc(F)c1)=C(C#N)C#N | -180% (inactive)
44 | COc1cc([N+](=O)[O-])ccc1NC(=S)N1CCN(c2ccccn2)CC1 | 32.1% (active)
45 | CN(C)S(=O)(=O)Oc1ccccc1C(=O)Nc1ccccc1Cl | 50.6% (active)
46 | Cc1cc(OCCOc2cccc3cccnc23)c(C)cc1Cl | -14.2% (inactive)

Row | SMILES | inhibition
47 | CCCCCn1nnnc1-c1nc2cc3ccccc3cc2[nH]c1=O | 0% (inactive)
48 | O=S(=O)(c1ccccc1)c1nc(-c2ccccc2)oc1NCCCN1CCOCC1 | 28.7% (active)
49 | Cc1ccc(S(=O)(=O)NC(C)C(=O)NCc2ccc(Cl)cc2)cc1 (stereo not given) | -8.1% (inactive)
50 | Cc1ccc(OCC(=O)Nc2ccc(C(=O)O)cc2NC(=O)COc2ccc(C)c(C)c2)cc1C | 0.7% (inactive)
51 | CCOc1ccc(NC(=O)CC(Cc2ccc(Cl)cc2)C(=O)O)cc1 (stereo not given) | 1.1% (inactive)
52 | O=C(Nc1c2c(nn1-c1ccc(F)cc1)CS(=O)C2)C12CC3CC(CC(C3)C1)C2 (stereo not given) | 5.1% (inactive)
53 | CCCCc1c(-c2ccc(Br)cc2)ncn1CCc1ccccc1OC | 12.7% (inactive)
54 | CCc1oc(-c2ccc(OC)cc2)c(C(=O)OCCCCCO)c1C(C)OCCO (stereo not given) | 23% (active)
55 | O=C(Nc1ccccc1C(=O)NCC1CCCO1)c1ccccc1F (stereo not given) | 20.7% (inactive)
56 | NNC(=O)C1CCCn2c1nc1sc3c(c1c2=O)CCCC3 (stereo not given) | 1.2% (inactive)
57 | COc1ccc(CN2CCCC(N3CCc4ccccc4C3)C2)c(O)c1 (stereo not given) | 5% (inactive)
58 | CC(NC(=O)COC(=O)Cn1cc(C(F)(F)F)ccc1=O)c1ccccc1 (stereo not given) | -13.9% (inactive)
59 | Cn1c(NN)nc2sc3c(c2c1=O)CCC3 | 17.4% (active)
60 | CNS(=O)(=O)c1cnccc1N1CCN(c2cccc(C)c2)CC1 | -5.1% (inactive)
61 | O=C(O)CCCN1C(=O)C2C3c4ccccc4C(c4ccccc43)[C@@H]2C1=O (stereo not given in full) | -2% (inactive)
62 | COc1cccc(N(C(=O)CNC(=O)c2ccco2)C(C(=O)NC2CCCCC2)c2cccnc2)c1 (stereo not given) | 5.7% (inactive)
63 | Cc1ccc(-c2noc(C3CCCN(C(=O)c4cccc(Cl)c4)C3)n2)o1 (stereo not given) | 3.6% (inactive)
64 | O=C(NCCCCO)C(F)(F)C(F)(F)C(F)(F)C(=O)NCCCCO | 11.3% (inactive)
65 | O=C(CN1CCN(Cc2ccc(F)cc2Cl)C1=O)NCc1cccs1 | -1.9% (inactive)
66 | Oc1ccc(-c2nncn2-c2ccccc2)cc1 | 2.8% (inactive)
67 | CC(Oc1cccc(Cl)c1)C(=O)NC1CC(C)(C)NC(C)(C)C1 (stereo not given) | 24.2% (active)
68 | Cc1ccc(C(C(=O)NCC2CCCO2)N(C(=O)c2snc(C(N)=O)c2N)c2ccc(C(C)C)cc2)o1 (stereo not given) | -5.9% (inactive)
69 | CO[C@@H]1CN(C)C(=O)c2cc(NC(=O)Nc3cc(F)ccc3F)ccc2OC[C@H](C)N(C(=O)c2ccccn2)C[C@@H]1C | 2.7% (inactive)

Row | SMILES | inhibition
70 | O=C(CSc1nnc2n1CCCN2)c1ccccc1 | -7.7% (inactive)
71 | N#CCN(C(=O)COC(=O)C1CC2CCCC(C1)C2=O)c1ccccc1 (stereo not given) | -17.5% (inactive)
72 | COc1ccc(-c2ccc3nnc(SCC(=O)Nc4ccc(NC(C)=O)cc4)n3n2)cc1 | -19% (inactive)
73 | CCOCCCn1c(SCC(=O)Nc2cc(OC)ccc2OC)nc2ccccc2c1=O | 6.3% (inactive)
74 | CCOC(=O)N1CCN(C(=O)Cc2ccc(-n3c(=S)[nH]c4ccccc4c3=O)cc2)CC1 | 2.6% (inactive)
75 | COc1cccc(C2=CC(=O)C[C@H](c3ccc(OC)c(OC)c3)C2)c1 | -4.1% (inactive)
76 | COc1cc(Br)c(-c2sc(Nc3ccccc3)n[n+]2-c2ccccc2)cc1OC | 23.7% (active)
77 | COc1nc(OC)nc(N(C)CCO)n1 | 14.8% (inactive)
78 | CC1(C)C2CC[C@]3(C)C(CC=C4[C@@H]5C[C@@](C)(CO)CC[C@]5(C(=O)O)CC[C@]43C)[C@@]2(C)CC[C@@H]1O (stereo not given in full) | -11.3% (inactive)
79 | COc1ccc(NC(=O)C2C3CCC(O3)C2C(=O)O)cc1OC (stereo not given) | 4.9% (inactive)
80 | O=C(c1ccccc1)c1cccn1CC(=O)N1CCN(c2ccc(F)cc2)CC1 | -4.3% (inactive)
81 | CN1CCCc2cc(C#N)c(=O)[nH]c21 | 4.8% (inactive)
82 | COc1ccc(-c2c(C#N)cnc(C)c2C)c(O)c1OC | 37.9% (active)
83 | CC1COc2ccccc2N1S(=O)(=O)c1ccccc1 (stereo not given) | 8.8% (inactive)
84 | CC(NCc1ccccc1OC1CCCC1)c1ccccc1 (stereo not given) | -0.1% (inactive)
85 | CC(=O)C(C)n1cnc2scc(-c3ccc(C)cc3)c2c1=O (stereo not given) | 7.4% (inactive)
86 | O=C(O)c1ccc(NS(=O)(=O)c2ccc3c(c2)C(=O)c2cc(S(=O)(=O)Nc4ccc(C(=O)O)cc4)ccc2-3)cc1 | -59.7% (inactive)
87 | COc1ccc(CN(C)C(C)C(=O)NC2CCCc3ccccc32)cc1 (stereo not given) | -9.8% (inactive)
88 | COc1cc2c(cc1OC)C(Nc1ccc(S(N)(=O)=O)cc1)=NC(C)(C)C2 | 26.3% (active)
89 | C=CCOc1ccc(C2/C(=C(\O)c3c(C)[nH]c(C(=O)OC)c3C)C(=O)C(=O)N2CCN(C)C)cc1 (stereo not given) | 29.5% (active)
90 | CCN(CC(=O)N1CCCC1)S(=O)(=O)c1ccc(F)cc1 | 9.2% (inactive)
